Rows were chosen to be rich in hits. Some 18% of all compounds tested hit in one or more screens of this group.
TDP1 block – inhibitors of human tyrosyl-DNA phosphodiesterase TDP1 | Q9NUW8 | recombinant TDP1, AlphaScreen DNA substrate cleavage | Potency, µM (doses to about 130 µM), inactives show top-dose activity change, negative = inhibition, hits mostly inhibitors | actives 0.28% (n = 350,000); also: potency is read from the fitted curve at half-maximal effect; % is scaled to controls: 0 for no effect and ±100 for the full control effect; nearly all actives have a fitted effect of over 40% in size
Target sequence (Q9NUW8 whole entry, looked up): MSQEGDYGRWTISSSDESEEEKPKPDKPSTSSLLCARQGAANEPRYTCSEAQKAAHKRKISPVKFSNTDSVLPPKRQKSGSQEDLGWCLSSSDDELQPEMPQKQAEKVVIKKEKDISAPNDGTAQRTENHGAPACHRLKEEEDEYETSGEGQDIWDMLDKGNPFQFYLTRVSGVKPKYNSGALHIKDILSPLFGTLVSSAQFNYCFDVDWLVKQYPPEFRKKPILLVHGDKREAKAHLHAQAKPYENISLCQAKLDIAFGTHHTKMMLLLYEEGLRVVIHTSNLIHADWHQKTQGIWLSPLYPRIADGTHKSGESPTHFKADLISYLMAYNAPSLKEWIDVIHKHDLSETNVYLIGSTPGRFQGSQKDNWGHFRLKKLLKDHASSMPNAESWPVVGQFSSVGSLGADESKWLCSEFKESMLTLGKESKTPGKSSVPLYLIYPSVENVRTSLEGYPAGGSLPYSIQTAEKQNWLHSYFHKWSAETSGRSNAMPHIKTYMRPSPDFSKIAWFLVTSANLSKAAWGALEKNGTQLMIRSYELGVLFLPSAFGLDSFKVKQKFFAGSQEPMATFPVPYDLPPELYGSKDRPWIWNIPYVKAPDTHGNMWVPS
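Compounds were preincubated with Tdp1 (1 nM final) for 15 min at room temperature before substrate (15 nM final) started a 5 min reaction; beads (10 ug/ml final) were then added for 10 min before AlphaScreen detection.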
HepG2 tox – counter-screen for TGF-b inhibitors: cytotoxicity in HepG2 cells. Potency, µM (highest dose often 46.1 µM), inactives show top-dose activity change, negative = cytotoxicity, hits mostly cytotoxic. actives 0.76% (n = 410,000). HepG2 CAGA-GFP viability, ATP luminescence, 18 h; also: potency is read from the fitted curve at half-maximal effect
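HepG2 CAGA-GFP cells (1000/well, DMEM with 1% FBS) received compound, then TGF-beta at 500 pg/mL final, and were incubated 18 hours at 37 degrees C. Viability was read by CellTiter-Glo luminescence. Media-only wells were set as complete cell-killing and DMSO as no toxicity.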
DT40 TDP1 CPT – DT40-hTDP1 cell growth loss with CPT; chicken DT40 Tdp1-/-;hTDP1 cells + 20 nM CPT, ATP luminescence, 48 h; Potency, µM (titrated, usually from 46.2 µM), for the others: at the highest dose activity change, negative = growth inhibition, actives largely listed as inhibitors; actives 12% (n = 420,000); AID 686979; also: potency is read from the fitted curve at half-maximal effect; % is scaled to controls: 0 for no effect and ±100 for the full control effect; nearly all actives have a fitted effect of over 55% in size
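Chicken DT40 Tdp1-/- cells complemented with human TDP1, 400 cells/well, exposed to compounds plus 20 nM camptothecin for at least 48 h at 37 C; viability read as ATP content by CellTiter-Glo luminescence.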
TGFb inhibitor – blocks TGF-b signaling. HepG2 CAGA-GFP TGF-b/SMAD3 reporter, GFP fluorescence, 18 h; TGF-beta stimulated, 500 pg/mL final. Potency, µM (top dose mostly 46.1 µM), inactives show at the top dose activity, negative = inhibition, most hits filed as inhibitors. actives 1.2% (n = 410,000). AID 588855; also: potency is read from the fitted curve at half-maximal effect; % is scaled to controls: 0 for no effect and ±100 for the full control effect; nearly all actives have a fitted effect of over 65% in size
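Inhibition was scored as loss of TGF-beta-induced (500 pg/mL final, 18 hours, 37 degrees C) GFP in HEPG2 cells carrying a CAGA-GFP reporter, in DMEM with 1% FBS. Well GFP was summed per cell; Activity was normalised to unstimulated and stimulated DMSO wells, then concentration-response fitting.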
IL-1B inflam inh – blocks inflammasome-driven IL-1 beta release. THP-1 LPS/ATP IL-1B secretion, AlphaLISA, 16 h; stronger effect = lower value. activity change, % at 57.5 µM. actives 4.7% (n = 360,000); in the data active = activity change below about -50%; inconclusive = mostly about -30% to -49%; also: % is scaled to controls: 0 for no effect and ±100 for the full control effect
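THP-1 cells pretreated 1 hr with compounds (up to 57.5 uM final), then stimulated with LPS (250 ng/mL final) plus ATP (1.25 mM final); secreted IL-1B measured by AlphaLISA after 16 hr, decreased signal indicating inhibition.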
DT40 TDP1 no CPT – qHTS for Inhibitors of human tyrosyl-DNA phosphodiesterase 1 (TDP1): qHTS in cells in absence of CPT; DT40 Tdp1-/- hTDP1 cells, no CPT, ATP luminescence, 48 h; Potency, µM (top dose mostly 46.2 µM), for the others: at the highest dose activity change, negative = growth inhibition, hits mostly inhibitors; actives 15% (n = 420,000); AID 686978, 2013; also: potency is read from the fitted curve at half-maximal effect; % is scaled to controls: 0 for no effect and ±100 for the full control effect; nearly all actives have a fitted effect of over 55% in size
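No-CPT arm: Tdp1-/-;hTDP1 DT40 cells (400/well) plus compounds, incubated ≥48 hr at 37 °C. Readout CellTiter-Glo luminescence.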
* marks the source's active call; other numbers are inactive results; ? = inconclusive; . = no result given; ! = not confirmed by another sample; [ ] = remark or other dose. Unless noted, calls follow the shape of the dose curve; as a rule, active = well fitted curve in the direction sought with a large enough effect; inconclusive = small, poorly fitted or top-dose-only effect, or another doubt; inactive = no such curve, though single readings can be large; an effect the other way counts as inactive or inconclusive.

SMILES | TDP1 block | HepG2 tox | DT40 TDP1 CPT | TGFb inhibitor | IL-1B inflam inh | DT40 TDP1 no CPT
OC(CN1CCCCC1)c1ccccc1 (configuration not stated) | . | -40% | 0% | -27% | . | 3%
CCn1c2ccccc2c2cc(CN3CCN(Cc4ccc(Br)cc4)CC3)ccc21 | -6%[12.3 µM] | 11µM* | 18µM* | ? | . | 15µM*
CN1CCN(C2=C(Cl)C(=O)N(C3CCCCC3)C2=O)CC1 | 0% | -79% | ? | 13µM* | ? | ?
CCN(CC)c1ccc(/C=N/NC(=O)OC)c(O)c1 | 8% | -2% | ? | -12% | -9 | 26µM*
Cc1c(/C=C/C(=O)c2cccs2)cnn1C | 0% | -11% | 16µM* | -1% | -23 | ?
O=C(NCc1ccccc1)[C@@H]1C[C@H]1[C@@H](NP(=O)(c1ccccc1)c1ccccc1)c1ccccc1 | 0% | -14% | -27% | -10% | 0 | ?
COCCn1c(SCC(=O)NC(=O)NC2CCCCC2)nc2ccccc2c1=O | 1% | -22% | ? | -18% | -5 | 15µM*
O=C(CSc1cccc(C(F)(F)F)c1)N1CCN(S(=O)(=O)c2ccccc2)CC1 | -2% | 2% | ? | -11% | -55* | ?
Cc1ccc(NC(=O)N2CCC(N3CCN(Cc4ccccc4)C(=O)C3=O)CC2)cc1Cl | 8% | 6% | ? | 0% | . | 15µM*
Cc1coc2c(C)c3oc(=O)c(CC(=O)N[C@@H](CC(C)C)C(=O)O)c(C)c3cc12 | . | -15% | 7% | -13% | 0 | 3%
Cc1ccc(-c2nc(-c3ccc(Cl)cc3)sc2CC(=O)O)c(C)c1 | 1% | -7% | -3% | -10% | 24 | -2%
Cc1ccc(CN2CCC[C@]3(N[C@H](c4ccc(C(F)(F)F)cc4)[C@@H]4C(=O)N(C)C(=O)[C@@H]43)C2=O)cc1 | . | -2% | ? | 7% | 5 | ?
COC(=O)c1[nH]c2cc(C)ccc2c1NC(=O)CN1CCc2cc(OC)c(OC)cc2C1 | 3% | -12% | ? | 36% | ? | ?
COc1ccc(OC)c(CCNC(=O)C(C)n2nc(C)c3c(C)n(-c4ccccc4)nc3c2=O)c1 (configuration not stated) | 6% | -6% | ? | ? | 0 | ?
Oc1ccc(-c2csc(-c3c[nH]c4ccccc34)n2)c(O)c1 | 3% | -12% | ? | -30% | -17 | ?
Cc1ccc(N(CC(=O)N2CCN(c3ccccc3F)CC2)S(=O)(=O)c2c(C)noc2C)cc1 | 0% | -2% | 21µM* | 0% | -6 | ?
O=C(NC1CCCCC1)NC1C2CC3CC(C2)CC1C3 (configuration not stated) | 3% | 16% | ? | -7% | 9 | ?
CC1CCN(C(=O)CSc2nc(-c3ccc(C(C)C)cc3)no2)CC1 | 3% | 53% | 21µM* | 75% | . | 23µM*
Cn1c(CSc2nc3ccccc3s2)nnc1SCC(=O)NCc1cccnc1 | . | -27% | -2% | -4% | 36 | -11%
CC(=O)Nc1ccc(S(=O)(=O)N2CCN=C2SCc2ccccc2C)cc1 | 3% | -10% | ? | 77% | -3 | 16µM*
O=C1NC[C@H](CCCCN2C[C@H](Cc3ccc(O)cc3)N(CCC3CCCCC3)C(=O)C2=O)N(CCc2ccc(O)cc2)C1=O | . | . | 0% | . | -7 | 4%
O=C(c1cccs1)N1C[C@H](O)[C@@H](n2cc(C3CC3)nn2)C[C@@H]1c1ccccc1 | . | -11% | -20% | -4% | -1 | -25%
C/C=C(\C=C\[C@@H](C)C/C=C/CC/C=C/C=C\C[C@@H](OC)/C(C)=C\C=C(C)C)CC(=O)O | 6% | . | . | . | . | .
COc1cccc(C2CC(c3ccc(Br)cc3)=NN2C(=O)c2ccncc2)c1OC (configuration not stated) | 6% | -27% | ? | ? | -50* | ?
CC1(c2ccccc2)NC(=O)N(CC(=O)NCC2CCCO2)C1=O (configuration not stated) | -2% | 4% | -1% | ? | 15 | -4%
SMILES | TDP1 block | HepG2 tox | DT40 TDP1 CPT | TGFb inhibitor | IL-1B inflam inh | DT40 TDP1 no CPT
Cc1cc(NC(=O)CCSc2ccccc2)ccc1Br | -7% | -43% | 7% | 0% | -67* | -7%
Cc1cc(OC(=O)c2cc(-c3ccc4c(c3)OCCO4)on2)ccc1Cl | 5% | 0% | -21% | -48% | . | -12%
COc1cc(C#Cc2c(-c3cncn3C)n(C)c3ccc(-c4ccc(OC)c(OC)c4)cc23)cc(OC)c1 | 1% | -17% | ? | -23% | -12 | ?
C/C(=N\NC(=O)c1ccc(Cl)c(Cl)c1)c1cccc(NC(=O)C(C)C)c1 | 2% | -19% | -8% | -2% | 0 | -23%
CC[C@H](C)[C@H](NC(=O)OCc1ccccc1)C(=O)OCC(=O)N1CCN(c2ccc(OC)cc2)CC1 | . | -16% | ? | ? | 22 | ?
O=C(CN(C(=O)Cn1nnc(-c2ccc(F)cc2)n1)c1ccc(F)cc1)NC1CCCC1 | . | -4% | -17% | -17% | -10 | -17%
CCCNC(=O)c1c(N)n(-c2cc(OC)cc(OC)c2)c2nc3ccccc3nc12 | 1% | -39% | ? | 0% | -55* | ?
Cc1noc(C)c1-c1ccc2ncnc(Nc3ccccc3)c2c1 | . | . | -28% | . | . | ?
Cc1c(C(O)CN2CCN(Cc3ccc4c(c3)OCO4)CC2)c2ccccc2n1C (configuration not stated) | 5% | -30% | ? | ? | -10 | -30%
CCCn1c(CCCNC(=O)c2ccccc2OC)nc2ccccc21 | 6% | 4% | ? | -6% | . | 18µM*
CCOC(=O)/C(C#N)=N/Nc1ccc(S(=O)(=O)N2CCc3ccccc32)cc1 | 8% | -30% | ? | 11µM* | 2 | ?
COc1ccc2c(=O)c(-c3nc(C)cs3)coc2c1 | 3% | -20% | -21% | 2% | 0 | -23%
O=C(C1CCCCC1)N1C[C@@H](n2cc(-c3ccc(F)cc3)nn2)[C@H](O)C[C@@H]1c1ccc(Cl)cc1 | . | -21% | 18µM* | ? | ? | 23µM*
O=S(=O)(Nc1nc2n(n1)C(c1ccc(F)cc1)C=C(c1ccc(Cl)cc1)N2)c1ccccc1 (configuration not stated) | 3% | 2% | -25% | 50% | . | -18%
COc1ccc2nc(NC(=O)CN3C(=O)NC4(CCCCC4)C3=O)sc2c1 | 2% | 4.5µM* | -13% | 1% | 0 | -19%
COc1ccccc1N1CCN(C(=O)c2cc3c(C)nc4ccccc4c3o2)CC1 | 7% | -20% | 6.5µM* | ? | -27 | 4.1µM*
COc1cc(CN2C[C@@H](CO)O[C@@H](n3cnc4c(NCc5ccco5)ncnc43)C2)cc(OC)c1OC | . | -16% | -13% | -16% | 8 | -29%
COc1ccccc1CNC(=O)c1ccc2nc(C)c(N(C)Cc3ccc(NC(C)=O)cc3)n2c1 | . | 3% | 16µM* | 22% | -22 | 15µM*
CCC(C)Sc1ccc(-c2nc3cc(C)ccn3c2NC2CCCCC2)cc1 (configuration not stated) | 3% | -30% | 23µM* | ? | -66*! | 15µM*

Compound activity: PubChem BioAssay, National Center for Advancing Translational Sciences (NCATS)
